Test results reported in PMC7862700, “An all-to-all approach to the identification of sequence-specific readers for epigenetic DNA modifications on cytosine”.

Key:
Experiment in all cases: DAPPL (digital affinity profiling via proximity ligation, sequencing); 10 mM Tris-HCl pH 7.5, 50 mM NaCl, 1 mM DTT, 4% glycerol, room temperature, 30 min; GST-TFs on glutathione beads, 16-mer random dsDNA library, 0.1% formaldehyde crosslink after washing; high values mean tight binding
Conditions in all cases: protein: recombinant; tags: N-terminal GST; dsDNA, one strand shown
ELK3 = target: T1, ELK3 (Homo sapiens, UniProt P41970 1-407)
T1 sequence: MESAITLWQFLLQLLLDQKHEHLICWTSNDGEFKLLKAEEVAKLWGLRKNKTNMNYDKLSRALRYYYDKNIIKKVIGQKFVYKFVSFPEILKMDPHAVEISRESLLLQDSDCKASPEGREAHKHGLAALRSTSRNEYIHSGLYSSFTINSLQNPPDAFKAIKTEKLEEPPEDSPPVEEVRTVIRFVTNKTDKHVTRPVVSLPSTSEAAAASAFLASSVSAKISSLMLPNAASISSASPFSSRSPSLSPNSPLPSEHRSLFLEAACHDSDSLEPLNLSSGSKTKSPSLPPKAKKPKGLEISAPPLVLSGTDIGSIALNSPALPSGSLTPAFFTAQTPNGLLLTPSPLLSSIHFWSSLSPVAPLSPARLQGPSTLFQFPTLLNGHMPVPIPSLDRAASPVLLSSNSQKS
Method in brief: (§1)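 Human transcription factors fused to GST were expressed in yeast, captured on glutathione beads, given DNA barcodes and pooled with a GST-only negative control. Pools were incubated with 200 nmole of a 16-mer random double-stranded DNA library in Tris/NaCl/DTT/glycerol buffer at room temperature for 30 min. They were then washed, crosslinked with 0.1% formaldehyde, proximity-ligated (BsaI/T4 ligase, 1 h, 37 °C), PCR-amplified and sequenced on an Illumina NextSeq500. Binding signal is each 6-mer's read frequency for a factor divided by its frequency for the GST control.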

ERF = target: T2, ERF (Homo sapiens, UniProt P50548 1-548)
T2 sequence: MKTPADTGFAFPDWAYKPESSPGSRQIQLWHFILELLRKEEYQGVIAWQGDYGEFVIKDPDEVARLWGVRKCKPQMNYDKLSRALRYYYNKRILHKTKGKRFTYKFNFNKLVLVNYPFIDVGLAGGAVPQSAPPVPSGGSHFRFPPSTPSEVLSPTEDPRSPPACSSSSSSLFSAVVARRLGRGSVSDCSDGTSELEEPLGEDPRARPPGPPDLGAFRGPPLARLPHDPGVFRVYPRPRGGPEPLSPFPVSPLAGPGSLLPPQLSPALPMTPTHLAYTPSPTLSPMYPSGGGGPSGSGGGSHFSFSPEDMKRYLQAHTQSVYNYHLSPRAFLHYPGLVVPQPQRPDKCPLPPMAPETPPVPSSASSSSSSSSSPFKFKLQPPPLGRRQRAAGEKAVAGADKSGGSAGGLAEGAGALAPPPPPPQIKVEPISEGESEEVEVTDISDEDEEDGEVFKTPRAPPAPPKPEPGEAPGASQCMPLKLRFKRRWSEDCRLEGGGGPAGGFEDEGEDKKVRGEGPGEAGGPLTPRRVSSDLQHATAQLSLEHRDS
Method in brief: as §1

ETV7 = target: T3, ETV7 (Homo sapiens, UniProt Q9Y603 1-341)
T3 sequence: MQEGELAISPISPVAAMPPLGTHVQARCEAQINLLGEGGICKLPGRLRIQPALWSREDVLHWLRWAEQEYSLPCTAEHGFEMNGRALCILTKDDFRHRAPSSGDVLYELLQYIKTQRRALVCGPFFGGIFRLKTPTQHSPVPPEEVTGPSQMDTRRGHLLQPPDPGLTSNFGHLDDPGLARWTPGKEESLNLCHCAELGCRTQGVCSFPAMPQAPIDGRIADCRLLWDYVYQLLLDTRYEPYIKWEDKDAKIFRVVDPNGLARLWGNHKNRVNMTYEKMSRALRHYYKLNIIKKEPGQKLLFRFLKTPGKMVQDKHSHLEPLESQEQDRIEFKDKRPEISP
Method in brief: as §1

SPDEF = target: T4, SPDEF (Homo sapiens, UniProt O95238 1-335)
T4 sequence: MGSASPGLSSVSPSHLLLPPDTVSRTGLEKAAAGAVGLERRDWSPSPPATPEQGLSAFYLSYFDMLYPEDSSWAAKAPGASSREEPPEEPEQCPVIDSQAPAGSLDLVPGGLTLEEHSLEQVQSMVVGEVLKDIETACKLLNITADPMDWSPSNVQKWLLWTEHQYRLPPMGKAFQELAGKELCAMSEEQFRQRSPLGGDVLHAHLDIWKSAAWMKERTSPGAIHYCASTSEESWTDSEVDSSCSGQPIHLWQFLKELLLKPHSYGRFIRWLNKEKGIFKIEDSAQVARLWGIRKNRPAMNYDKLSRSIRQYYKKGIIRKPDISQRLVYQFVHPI
Method in brief: as §1

ETV1 = ETV1 (Homo sapiens, UniProt P50549 1-477)
Method in brief: as §1

SPI1 = SPI1 (Homo sapiens, UniProt P17947 1-270)
Method in brief: as §1

GABPA = target: T5, GABPA (Homo sapiens, UniProt Q06546 1-454)
T5 sequence: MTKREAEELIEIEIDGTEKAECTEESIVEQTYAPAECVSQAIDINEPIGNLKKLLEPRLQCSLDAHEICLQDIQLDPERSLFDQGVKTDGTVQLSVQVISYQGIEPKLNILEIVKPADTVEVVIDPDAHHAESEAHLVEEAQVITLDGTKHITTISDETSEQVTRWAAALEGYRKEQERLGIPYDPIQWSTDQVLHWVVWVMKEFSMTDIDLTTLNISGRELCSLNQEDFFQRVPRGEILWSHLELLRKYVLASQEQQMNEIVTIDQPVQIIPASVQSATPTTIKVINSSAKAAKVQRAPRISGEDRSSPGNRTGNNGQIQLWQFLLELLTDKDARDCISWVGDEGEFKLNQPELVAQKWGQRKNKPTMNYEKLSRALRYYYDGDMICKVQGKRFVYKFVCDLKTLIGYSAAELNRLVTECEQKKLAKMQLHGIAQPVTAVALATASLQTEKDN
Method in brief: as §1

ETV3L = target: T6, ETV3L (Homo sapiens, UniProt Q6ZN32 1-361)
T6 sequence: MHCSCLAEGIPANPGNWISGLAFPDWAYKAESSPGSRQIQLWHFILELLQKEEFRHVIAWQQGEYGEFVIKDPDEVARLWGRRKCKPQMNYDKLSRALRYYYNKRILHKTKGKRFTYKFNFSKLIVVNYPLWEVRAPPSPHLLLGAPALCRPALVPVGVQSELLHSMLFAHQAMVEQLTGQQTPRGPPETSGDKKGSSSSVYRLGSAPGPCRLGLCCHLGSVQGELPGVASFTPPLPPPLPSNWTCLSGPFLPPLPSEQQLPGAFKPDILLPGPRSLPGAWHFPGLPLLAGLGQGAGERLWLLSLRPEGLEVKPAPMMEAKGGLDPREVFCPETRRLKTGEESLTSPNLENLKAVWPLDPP
Method in brief: as §1

ETV3 = target: T7, ETV3 (Homo sapiens, UniProt P41162-2 1-143)
T7 sequence: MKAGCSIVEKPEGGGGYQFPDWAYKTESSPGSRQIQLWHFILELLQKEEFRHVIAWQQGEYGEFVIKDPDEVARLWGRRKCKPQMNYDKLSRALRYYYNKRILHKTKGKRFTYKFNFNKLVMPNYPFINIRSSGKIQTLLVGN
Method in brief: as §1

ETS2 = target: T8, ETS2 (Homo sapiens, UniProt P15036 1-469)
T8 sequence: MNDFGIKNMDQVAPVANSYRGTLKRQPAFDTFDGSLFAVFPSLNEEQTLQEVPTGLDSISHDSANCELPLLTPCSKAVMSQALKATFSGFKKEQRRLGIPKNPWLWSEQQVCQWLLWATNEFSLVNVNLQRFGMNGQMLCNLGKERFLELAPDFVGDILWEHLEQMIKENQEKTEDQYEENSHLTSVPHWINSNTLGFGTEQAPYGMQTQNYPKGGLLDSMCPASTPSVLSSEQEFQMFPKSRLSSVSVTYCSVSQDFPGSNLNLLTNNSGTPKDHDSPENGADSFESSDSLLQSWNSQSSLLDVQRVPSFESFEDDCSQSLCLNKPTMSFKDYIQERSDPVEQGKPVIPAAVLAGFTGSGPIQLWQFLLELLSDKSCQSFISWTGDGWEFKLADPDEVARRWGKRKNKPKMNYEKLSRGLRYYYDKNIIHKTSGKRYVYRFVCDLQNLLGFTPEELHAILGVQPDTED
Method in brief: as §1

Sequence of ETV1 (P50549 whole entry): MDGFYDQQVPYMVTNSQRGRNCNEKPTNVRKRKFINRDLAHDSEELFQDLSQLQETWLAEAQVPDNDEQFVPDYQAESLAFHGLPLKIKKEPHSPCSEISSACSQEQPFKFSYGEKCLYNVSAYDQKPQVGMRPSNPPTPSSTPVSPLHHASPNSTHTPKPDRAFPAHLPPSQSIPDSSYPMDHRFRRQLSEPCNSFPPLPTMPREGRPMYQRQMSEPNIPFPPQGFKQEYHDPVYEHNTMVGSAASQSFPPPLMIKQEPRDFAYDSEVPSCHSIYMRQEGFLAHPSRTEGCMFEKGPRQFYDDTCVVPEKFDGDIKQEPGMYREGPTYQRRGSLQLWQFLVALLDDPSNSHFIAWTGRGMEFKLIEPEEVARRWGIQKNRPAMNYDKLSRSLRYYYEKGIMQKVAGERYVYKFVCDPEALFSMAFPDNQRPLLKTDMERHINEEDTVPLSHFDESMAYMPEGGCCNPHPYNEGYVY

Question: How did the binding signal (ELK3) turn out when CAGCAA was run?
Answer: 1.01 fold enrichment (6-mer frequency, TF over GST control)

Question: What about the binding signal (ERF) of the same sequence?
Answer: 1.04 fold enrichment (6-mer frequency, TF over GST control)

Question: And the binding signal (ETV7)?
Answer: 1.06 fold enrichment (6-mer frequency, TF over GST control)

Question: With GGGTCC as the sequence, how does the binding signal (SPDEF) read?
Answer: 1 fold enrichment (6-mer frequency, TF over GST control)

Question: With CGCGGT as the sequence, how does the binding signal (ETV1) read?
Answer: 1.03 fold enrichment (6-mer frequency, TF over GST control)

Question: With AAGGGG as the sequence, how does the binding signal (SPI1) read?
Answer: 1.36 fold enrichment (6-mer frequency, TF over GST control)

Question: And the binding signal (ELK3)?
Answer: 1.05 fold enrichment (6-mer frequency, TF over GST control)

Question: And the binding signal (ETV1)?
Answer: 1.07 fold enrichment (6-mer frequency, TF over GST control)

Question: What does the source list for GGGCTG?
Answer: binding signal (GABPA): 1.03 fold enrichment (6-mer frequency, TF over GST control); binding signal (ERF): 1.03 fold enrichment (6-mer frequency, TF over GST control); binding signal (ETV3L): 1.03 fold enrichment (6-mer frequency, TF over GST control); binding signal (ETV7): 1.05 fold enrichment (6-mer frequency, TF over GST control)

Question: Which binding signal (ERF) does the source give for GACAAA here?
Answer: 1.06 fold enrichment (6-mer frequency, TF over GST control)

Question: And the binding signal (ETV7)?
Answer: 1.1 fold enrichment (6-mer frequency, TF over GST control)

Question: Which binding signal (ERF) does the source give for ATAGAG here?
Answer: 1.01 fold enrichment (6-mer frequency, TF over GST control)

Question: For GATGTG, which binding signal (SPDEF) is on record?
Answer: 1.18 fold enrichment (6-mer frequency, TF over GST control)

Question: What about the binding signal (ETV3) of the same sequence?
Answer: 1.01 fold enrichment (6-mer frequency, TF over GST control)

Question: AGTTCA was tested. Which binding signal (SPI1) did it give?
Answer: 1.01 fold enrichment (6-mer frequency, TF over GST control)

Question: What about the binding signal (ETV3L) of the same sequence?
Answer: 1.04 fold enrichment (6-mer frequency, TF over GST control)

Question: What about the binding signal (ETS2) of the same sequence?
Answer: 1 fold enrichment (6-mer frequency, TF over GST control)
